The text below walks through data of PubChem BioAssay (NCATS).

A short description of assay [1]: qHTS for differential inhibitors of proliferation of Plasmodium falciparum line Dd2 (AID 1882). Also: series mostly up to about 29 µM; nearly all actives have a fitted effect of over 65% in size. The settings on record: Potency: Plasmodium falciparum Dd2 proliferation inhibition. The method in brief: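 Dd2-infected erythrocytes (0.3% parasitemia, 2.5% hematocrit final) incubated with compound 72 h at 37 C, 5% CO2; lysed with saponin/Triton buffer containing SYBR Green I, incubated overnight in the dark, then read by fluorescence (485/535 nm). Normalized to 0.29 uM artemisinin and DMSO.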

Assay [2] can be described thus: qHTS for differential inhibitors of proliferation of Plasmodium falciparum line HB3 (AID 1886).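 Also: parasites grown with compound for 72 h before SYBR Green readout.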 The settings on record: Potency: Plasmodium falciparum HB3 proliferation inhibition.
The target in assay [3] is Ferritin light chain (Equus caballus) (UniProt P02791). Nature of the assay: qHTS Validation Assay for Identification of Novel General Anesthetics (AID 2323). Also: series mostly up to about 77 µM. The method in brief:
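Horse-spleen apoferritin (10 uM) in PBS with 50% saturated 1-aminoanthracene; compounds pin-transferred, 10 min at room temperature. Fluorescence read at 380/535 nm, normalized to free 1-AMA and 1-AMA/apoferritin values; four-parameter Hill fit.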

Assay [4] in a line: Cytometric Cell-Based qHTS for Inhibitors of the mTORC1 Signaling Pathway in MEF (Tsc2-/-, p53-/-) Cells (AID 2660).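 Also: percent of cells above a phospho-rpS6 to PI ratio cutoff in each well; series mostly up to about 38 µM.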 Summed up:
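Immunofluorescence qHTS of rpS6 Ser235/236 phosphorylation: MEFs (Tsc2-/-, p53-/-) treated 24 h, 37 C, in DMEM + 10% FBS. Alexa-488 signal normalized to PI count, referenced to rapamycin (7.5 nM) and DMSO; PI cell number recorded for viability.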

Assay [5] is described as follows: High Content Imaging Cell-Based qHTS for Inhibitors of the mTORC1 Signaling Pathway in MEF (Tsc2-/-, p53-/-) Cells (AID 2666).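 Also: percent of cells scored positive for phospho-rpS6 Ser235/236 immunostaining by imaging.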 Summed up:
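Phospho-rpS6 (Ser235/236) immunofluorescence, normalized and scored as % positive cells using rapamycin and DMSO controls, was read in empty-vector Tsc2-/-, p53-/- MEFs after 24 h compound exposure at 37 C; propidium iodide counted cells.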

Assay [6] can be described thus: High Content Imaging Cell-Based qHTS for Inhibitors of the mTORC1 Signaling Pathway in MEF Cells (AID 2667).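 Also: Tsc2-/- p53-/- MEFs stably re-expressing wild-type Tsc2 exposed 24 h; series mostly up to about 38 µM.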 Summed up: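 WT MEFs (Tsc2-/-, p53-/- re-expressing Tsc2), in DMEM + 10% FBS, were treated with compound for 24 h at 37 C. Cells were then fixed and stained for phospho-rpS6 Ser235/236 with propidium iodide as cell count. Values are % positive cells, with thresholds set against rapamycin-treated cells.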

A short description of assay [7]: Cytometry Cell-Based qHTS for Inhibitors of the mTORC1 Signaling Pathway in MEF cells (AID 2668).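 Also: Tsc2-/- p53-/- mouse embryonic fibroblasts stably re-expressing wild-type Tsc2; percent cells positive for phospho-rpS6 Ser235/236 relative to propidium iodide stain; series mostly up to about 38 µM.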 Summed up:
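MEFs (Tsc2-/-, p53-/- stably expressing WT Tsc2) treated 24 h at 37 degree Celsius, fixed, stained with Alexa-488 anti-phospho-rpS6 Ser235/236 and propidium iodide; Acumen laser scanning. Reported as % positive cells, phospho-S6 normalized to PI.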

In assay [8] the target is Ubiquitin carboxyl-terminal hydrolase 2 (Homo sapiens) (UniProt O75604). Nature of the assay: qHTS Validation Assay for Inhibitors of Ubiquitin-specific Protease USP2a Using CHOP2 as the Reporter (AID 463106). Also: potency is read from the fitted curve at half-maximal effect. Summed up: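 USP2 core (10 nM final) was preincubated with compound 30 min at RT in pH 8.0 Tris/CaCl2/beta-ME/CHAPS buffer. Ub-CHOP2 and reporter substrate (25 nM final each) were then added, with fluorescence (Ex 485/Em 531) read after 60 min. Data were normalized to NEM full inhibition and fitted to concentration-response curves.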
Ubiquitin carboxyl-terminal hydrolase 2 (Homo sapiens), sequence (O75604 whole entry, looked up): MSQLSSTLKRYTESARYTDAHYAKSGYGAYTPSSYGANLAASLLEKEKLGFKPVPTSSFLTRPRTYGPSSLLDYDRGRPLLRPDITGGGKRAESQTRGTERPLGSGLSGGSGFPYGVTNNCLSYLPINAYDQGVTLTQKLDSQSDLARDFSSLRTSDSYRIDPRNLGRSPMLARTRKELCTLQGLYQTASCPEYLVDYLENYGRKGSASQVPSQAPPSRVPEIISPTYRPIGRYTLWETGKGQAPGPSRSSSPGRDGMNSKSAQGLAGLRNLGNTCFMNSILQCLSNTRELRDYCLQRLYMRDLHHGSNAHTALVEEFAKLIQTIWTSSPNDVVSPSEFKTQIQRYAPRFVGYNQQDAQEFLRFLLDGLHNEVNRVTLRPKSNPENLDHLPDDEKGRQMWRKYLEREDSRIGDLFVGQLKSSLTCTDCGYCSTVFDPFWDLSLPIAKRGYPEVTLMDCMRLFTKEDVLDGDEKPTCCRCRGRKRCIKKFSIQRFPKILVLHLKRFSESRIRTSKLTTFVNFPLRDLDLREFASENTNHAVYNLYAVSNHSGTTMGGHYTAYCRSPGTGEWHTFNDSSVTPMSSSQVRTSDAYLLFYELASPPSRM

The target in assay [9] is DNA polymerase III PolC-type (Bacillus subtilis (strain 168)) (UniProt P13267). The experiment in a line: qHTS Validation Assay for the Inhibitors of DNA Replication in Gram-Positive Bacteria (AID 485295).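 Also: PicoGreen fluorescence of double-stranded DNA made on primed circular M13 template; series mostly up to about 57 µM.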 Summed up:
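Reconstituted B. subtilis Pol III holoenzyme (PolC, beta clamp, SSB, primase) preincubated with compound, then M13Gori single-stranded circular template with dNTPs/NTPs added; room temperature reaction. Stopped with EDTA/PicoGreen; dsDNA fluorescence read, EDTA as full-inhibition control.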

Assay [10] deals with Beta-2 adrenergic receptor (Homo sapiens) (UniProt P07550). Nature of the assay: qHTS validation assay of beta-arrestin-biased ligands of beta2-adrenergic receptor (AID 485366). Summed up: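 Arrestin-recruitment (Tango) reporter: ligand-bound beta2-AR recruits beta-arrestin, releasing tTA, which upregulates luciferase. Titrations of up to 46 microM incubated 18 hr at 37 degrees C before luminescent readout.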

Assay [11] is described as follows: Validation screen for small molecules that induce DNA re-replication in MCF 10A normal breast cells (AID 463097). Also: nearly all actives have a fitted effect of over 60% in size. Also: potency is read from the fitted curve at half-maximal effect. The method in brief: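 MCF 10A cells exposed to compound 48 hr at 37 C, 5% CO2, then Hoechst-stained 40 min. Laser-scanning imaging of nuclear DNA content (405 nm ex, 500-530 nm em); re-replication scored as rise in nuclei with elevated fluorescence intensity.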

Assay [12] deals with Tumor susceptibility gene 101 protein (Homo sapiens) (UniProt Q99816). The experiment in a line: qHTS Validation Assay for Iinhibitors of HIV-1 Budding by Blocking the Interaction of PTAP/TSG101 (AID 485342; calls by dose curve). The method in brief:
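Tsg101 binding domain (10 uM) with FITC-labeled PTAP peptide (50 nM) in HEPES pH 7.5 buffer, 20 min at r.t. with compounds. Binding measured by fluorescence polarization.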

Assay [13] is described as follows: qHTS Validation Assay to Find Inhibitors of Chronic Active B-Cell Receptor Signaling (AID 485345; active = well fitted curve in the direction sought with a large enough effect in the main read-out, with a control signal flat, not every such curve was filed as active). Summed up: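 TMD8 ABC-DLBCL cells stably carrying doxycycline-inducible IkappaBalpha–green luciferase fusion plus unfused red luciferase; compounds 46 uM to 3 nM, 4 h at 37C with doxycycline. Corrected green/red luminescence ratio normalized to 10 uM MG-132 and basal cell wells; curves fitted.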

Assay [14] addresses ATP-dependent DNA helicase Q1 (Homo sapiens) (UniProt P46063). The experiment in a line: qHTS Validation Assay for Inhibitors of RecQ-Like Dna Helicase 1 (RECQ1) (AID 2353). The method in brief: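 50 nM RECQ1T1 preincubated 15 min with compound in Tris pH 8.0 buffer with MgCl2, DTT, Tween-20 and 2.5 ug/ml poly(dI-dC); started with 200 nM TAMRA/BHQ-2 forked duplex and 2 mM ATP. Unwinding read as fluorescence (525/598 nm), two reads 2 h apart.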

The nature of assay [15]: qHTS Assay for Modulators of Human Peripheral Myelin Protein 22 (PMP22) Expression/Activity (AID 1967; active = well fitted curve in the direction sought with a large enough effect in the signal ratio; the % refers to the signal ratio). Summed up: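 Mouse MSC80 Schwann cells carrying Pmp22 promoter–green click beetle luciferase plus EF-alpha–red luciferase control, dosed 24 h at 37 °C. Dual-filter luminescence, overlap-corrected; %Activity from green/red ratio normalised to untreated cells, concentration-response curves fitted.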

Assay [16] deals with RecQ-like DNA helicase BLM (Homo sapiens) (UniProt P54132). Nature of the assay: qHTS Validation Assay for Inhibitors of Bloom's syndrome helicase (BLM) (AID 2364). Also: potency is read from the fitted curve at half-maximal effect. The method in brief:
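50 nM BLM preincubated 15 min at room temperature with compound in pH 8.0 Tris buffer containing 2.5 ug/ml poly(dI-dC); started with 200 nM TAMRA/BHQ-2 forked duplex and 2 mM ATP (final). Unwinding read as TAMRA fluorescence increase, two reads 2 h apart.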

SMILES strings stand for the structures. Results filed as inconclusive are left out. Active and inactive are the calls of the source. Unless noted, calls follow the shape of the dose curve; as a rule, active = well fitted curve in the direction sought with a large enough effect; inconclusive = small, poorly fitted or top-dose-only effect, or another doubt; inactive = no such curve, though single readings can be large; an effect the other way counts as inactive or inconclusive.

ATP-dependent DNA helicase Q1 (Homo sapiens), sequence (P46063 whole entry, looked up): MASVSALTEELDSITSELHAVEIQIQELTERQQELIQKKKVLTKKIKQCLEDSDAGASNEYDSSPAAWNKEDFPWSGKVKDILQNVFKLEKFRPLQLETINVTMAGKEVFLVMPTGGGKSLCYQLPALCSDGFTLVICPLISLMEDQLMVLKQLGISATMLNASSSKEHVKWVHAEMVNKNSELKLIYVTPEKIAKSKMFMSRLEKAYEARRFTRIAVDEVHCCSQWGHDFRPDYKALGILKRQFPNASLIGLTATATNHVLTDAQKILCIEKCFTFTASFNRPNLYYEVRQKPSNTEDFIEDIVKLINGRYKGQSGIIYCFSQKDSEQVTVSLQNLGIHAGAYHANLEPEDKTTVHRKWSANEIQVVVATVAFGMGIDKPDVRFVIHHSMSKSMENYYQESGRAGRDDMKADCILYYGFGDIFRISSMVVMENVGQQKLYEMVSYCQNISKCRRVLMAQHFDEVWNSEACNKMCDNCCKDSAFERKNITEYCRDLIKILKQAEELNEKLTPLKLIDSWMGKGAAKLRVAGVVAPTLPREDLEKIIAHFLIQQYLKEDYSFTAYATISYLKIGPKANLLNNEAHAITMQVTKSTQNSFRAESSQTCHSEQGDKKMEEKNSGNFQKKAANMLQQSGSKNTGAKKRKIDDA
Ferritin light chain (Equus caballus), sequence (P02791 2-175 limits assumed): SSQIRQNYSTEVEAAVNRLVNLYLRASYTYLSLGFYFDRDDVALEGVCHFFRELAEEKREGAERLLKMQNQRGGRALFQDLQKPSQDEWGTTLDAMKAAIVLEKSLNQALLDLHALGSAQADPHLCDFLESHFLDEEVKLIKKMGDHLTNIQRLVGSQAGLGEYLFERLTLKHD
RecQ-like DNA helicase BLM (Homo sapiens), sequence (P54132 whole entry, looked up): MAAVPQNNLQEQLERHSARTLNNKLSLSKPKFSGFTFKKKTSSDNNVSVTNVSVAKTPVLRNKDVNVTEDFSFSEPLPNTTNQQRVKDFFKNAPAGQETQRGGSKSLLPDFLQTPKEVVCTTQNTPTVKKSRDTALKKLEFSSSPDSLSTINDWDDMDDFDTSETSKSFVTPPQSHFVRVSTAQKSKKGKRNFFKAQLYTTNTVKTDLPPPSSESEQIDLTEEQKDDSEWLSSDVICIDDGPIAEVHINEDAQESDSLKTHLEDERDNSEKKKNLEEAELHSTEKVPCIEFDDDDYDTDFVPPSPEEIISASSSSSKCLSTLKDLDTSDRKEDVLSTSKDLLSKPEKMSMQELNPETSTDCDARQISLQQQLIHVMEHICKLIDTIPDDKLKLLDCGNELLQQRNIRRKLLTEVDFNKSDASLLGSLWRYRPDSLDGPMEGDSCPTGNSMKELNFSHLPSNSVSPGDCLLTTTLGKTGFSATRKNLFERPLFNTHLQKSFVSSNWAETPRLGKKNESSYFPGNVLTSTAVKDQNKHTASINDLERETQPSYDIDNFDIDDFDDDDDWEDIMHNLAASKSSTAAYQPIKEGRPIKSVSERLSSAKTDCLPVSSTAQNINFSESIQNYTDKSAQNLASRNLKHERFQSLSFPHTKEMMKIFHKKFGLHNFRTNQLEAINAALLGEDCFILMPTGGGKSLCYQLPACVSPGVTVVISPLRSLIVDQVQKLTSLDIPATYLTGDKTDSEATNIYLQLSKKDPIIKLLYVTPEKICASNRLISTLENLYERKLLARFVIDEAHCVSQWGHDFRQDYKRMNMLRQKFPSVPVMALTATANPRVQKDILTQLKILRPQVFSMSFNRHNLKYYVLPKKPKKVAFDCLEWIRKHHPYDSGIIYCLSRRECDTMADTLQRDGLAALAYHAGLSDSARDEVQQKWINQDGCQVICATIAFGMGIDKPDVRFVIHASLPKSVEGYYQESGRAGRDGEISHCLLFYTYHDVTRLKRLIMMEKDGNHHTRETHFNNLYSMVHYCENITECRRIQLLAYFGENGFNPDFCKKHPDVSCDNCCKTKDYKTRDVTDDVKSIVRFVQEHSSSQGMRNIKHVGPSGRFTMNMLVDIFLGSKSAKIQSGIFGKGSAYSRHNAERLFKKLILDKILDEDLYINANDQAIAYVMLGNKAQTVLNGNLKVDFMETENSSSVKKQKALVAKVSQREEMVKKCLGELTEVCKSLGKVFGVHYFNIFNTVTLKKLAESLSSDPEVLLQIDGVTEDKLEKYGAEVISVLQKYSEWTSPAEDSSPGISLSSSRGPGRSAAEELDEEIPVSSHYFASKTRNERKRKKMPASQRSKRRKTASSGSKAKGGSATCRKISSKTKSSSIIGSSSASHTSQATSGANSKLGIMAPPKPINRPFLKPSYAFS
DNA polymerase III PolC-type (Bacillus subtilis (strain 168)), sequence (P13267 whole entry, looked up): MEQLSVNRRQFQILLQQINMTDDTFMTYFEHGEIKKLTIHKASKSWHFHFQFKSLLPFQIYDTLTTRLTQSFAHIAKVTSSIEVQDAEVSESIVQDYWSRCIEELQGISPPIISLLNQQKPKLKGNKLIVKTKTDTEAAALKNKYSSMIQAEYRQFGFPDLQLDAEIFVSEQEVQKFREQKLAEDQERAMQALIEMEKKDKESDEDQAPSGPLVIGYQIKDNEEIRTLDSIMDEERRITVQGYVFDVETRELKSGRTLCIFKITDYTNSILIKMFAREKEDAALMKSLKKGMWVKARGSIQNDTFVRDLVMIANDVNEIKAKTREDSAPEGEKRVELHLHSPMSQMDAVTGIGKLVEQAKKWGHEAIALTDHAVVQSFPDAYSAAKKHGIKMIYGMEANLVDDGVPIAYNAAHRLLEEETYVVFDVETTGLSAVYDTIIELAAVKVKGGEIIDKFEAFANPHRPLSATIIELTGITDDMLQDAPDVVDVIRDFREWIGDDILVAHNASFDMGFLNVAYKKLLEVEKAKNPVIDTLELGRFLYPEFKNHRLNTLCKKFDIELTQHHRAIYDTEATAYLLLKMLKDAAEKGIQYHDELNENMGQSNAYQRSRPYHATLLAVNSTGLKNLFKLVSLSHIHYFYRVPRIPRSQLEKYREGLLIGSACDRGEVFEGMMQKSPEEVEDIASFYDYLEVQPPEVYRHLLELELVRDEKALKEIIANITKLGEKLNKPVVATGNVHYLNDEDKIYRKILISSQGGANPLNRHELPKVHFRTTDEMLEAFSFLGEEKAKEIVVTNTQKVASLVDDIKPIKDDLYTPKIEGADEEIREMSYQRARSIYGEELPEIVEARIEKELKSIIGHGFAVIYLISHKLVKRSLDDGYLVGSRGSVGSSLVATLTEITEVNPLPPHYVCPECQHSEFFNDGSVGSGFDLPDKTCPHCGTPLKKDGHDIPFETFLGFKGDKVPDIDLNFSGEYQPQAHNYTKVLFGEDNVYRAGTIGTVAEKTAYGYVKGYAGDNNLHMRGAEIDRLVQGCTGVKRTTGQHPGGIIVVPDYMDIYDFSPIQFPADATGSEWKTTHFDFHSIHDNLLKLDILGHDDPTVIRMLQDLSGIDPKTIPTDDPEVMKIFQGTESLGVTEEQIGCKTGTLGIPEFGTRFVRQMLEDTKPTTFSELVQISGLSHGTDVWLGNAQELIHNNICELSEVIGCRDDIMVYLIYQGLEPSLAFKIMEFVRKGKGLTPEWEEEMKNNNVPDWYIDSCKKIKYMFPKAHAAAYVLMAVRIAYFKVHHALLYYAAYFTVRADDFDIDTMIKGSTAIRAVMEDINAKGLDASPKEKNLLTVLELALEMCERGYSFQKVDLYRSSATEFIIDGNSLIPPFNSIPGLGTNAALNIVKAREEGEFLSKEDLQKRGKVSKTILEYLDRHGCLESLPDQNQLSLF
Tumor susceptibility gene 101 protein (Homo sapiens), sequence (Q99816 whole entry, looked up, the tested form may be a part): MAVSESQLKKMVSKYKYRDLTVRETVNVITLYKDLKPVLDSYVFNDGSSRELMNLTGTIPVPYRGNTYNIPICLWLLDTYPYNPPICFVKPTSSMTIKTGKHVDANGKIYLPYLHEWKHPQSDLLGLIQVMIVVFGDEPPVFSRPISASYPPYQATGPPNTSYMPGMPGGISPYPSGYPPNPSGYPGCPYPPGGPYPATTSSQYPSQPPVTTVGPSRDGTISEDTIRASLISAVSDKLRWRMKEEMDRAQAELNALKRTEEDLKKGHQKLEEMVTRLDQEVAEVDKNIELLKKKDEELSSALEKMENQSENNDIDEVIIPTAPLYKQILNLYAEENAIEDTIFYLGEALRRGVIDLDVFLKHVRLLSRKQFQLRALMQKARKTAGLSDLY

Regarding `Cc1cccc(C(=O)NCN2CCN(c3ccccc3C#N)CC2)c1`, the Potency result in assay [1], in assay [2], in assay [3], in assay [5], in [6] and in [7] was “inactive” each time. Further, the Potency result in assay [8] and in assay [9] was “inactive” throughout. Further, the compound was classed as inactive in assay [4] and in [10].

For `CN1CCC2(CCN3CCc4c(oc5ccccc45)C3C2)N(C)C1=O` (stereo not given), the Potency result in assay [1], in assay [3], in [5], in assay [6], in assay [11] and in [8] was “inactive” in each case. Besides, the Potency result in [9] is “inactive”. In addition, the compound was classed as inactive in assay [4], in assay [12], in assay [13] and in assay [10].

In the case of `CC(N)(Cc1ccc(O)c(O)c1)C(=O)O` (stereo not given), the Potency result in assay [1], in [2], in [3], in assay [5], in assay [6] and in assay [7] was “inactive” each time. Further, the Potency result in assay [11], in assay [8] and in assay [9] was “inactive” throughout. Further, the compound was called inactive in assay [4], in assay [12] and in [13].

With `N[C@@H](Cc1c[nH]c2ccccc12)C(=O)O`, the Potency result in assay [1], in assay [3], in [14], in assay [5], in [6] and in assay [7] was “inactive” throughout. Moreover, the Potency result in assay [11], in [8] and in assay [9] was “inactive” throughout. In addition, the compound was called inactive in assay [4], in [12], in assay [13] and in [10].

For `Nc1ccc(-c2ccc3ccccc3n2)cc1`, the Potency result in [1], in assay [3], in assay [14], in [5], in assay [8] and in assay [9] was “inactive” in each case. Further, the outcome in [4], in assay [12], in assay [13] and in [10] was inactive. Moreover, the Potency in assay [11] is 12.6 µM (active).

In the case of `O=C(O)c1cc2cc(F)ccc2[nH]1`, the Potency entry in [1], in assay [3], in assay [5], in assay [6], in assay [7] and in assay [11] was “inactive” in each case. Also, the Potency result in [8] and in assay [9] was “inactive” in each case. The compound was called inactive in assay [4], in [13] and in assay [10].

`NOCC(=O)O`: the Potency entry in assay [1], in [3], in assay [14], in assay [16], in assay [5] and in assay [6] was “inactive” in each case. For the same compound, the Potency entry in assay [7], in assay [11], in assay [8] and in assay [9] was “inactive” each time. The result in assay [15], in assay [4], in assay [12] and in assay [10] was inactive.

As for `COc1cc(/C=C(\C#N)C(=O)c2ccc(O)c(O)c2)cc(I)c1O`, the Potency result in assay [1], in assay [5], in assay [6] and in [7] was “inactive” in each case. In addition, the Potency in assay [16] is 10 µM (active); in [8], 14.7 µM (active). For the same compound, the compound was classed as inactive in assay [4], in assay [12] and in assay [10].

On to `CCC(=O)N1CCN(C(=O)c2ccccc2)CC1`, for which the Potency result in [1], in assay [3], in [14], in assay [5], in assay [6] and in assay [7] was “inactive” in each case. For the same compound, the Potency result in assay [11], in assay [8] and in [9] was “inactive” throughout. The result in assay [4], in assay [12], in assay [13] and in assay [10] was inactive.

Regarding `C=CC1(C)CC(=O)C2(O)C(C)(O1)C(OC(C)=O)C(O)C1C(C)(C)CCC(O)C12C` (stereo not given), the Potency entry in assay [1], in assay [3], in assay [14], in assay [5], in [7] and in assay [8] was “inactive” throughout. The Potency result in assay [9] was “inactive”. For the same compound, the call in [4] and in [10] was inactive.

Regarding `Cn1c(=O)c2[nH]c(C3CCCC3)nc2n(C)c1=O`, the Potency result in [1], in assay [3], in assay [16], in [5], in assay [6] and in assay [7] was “inactive” in each case. Further, the Potency entry in assay [11], in assay [8] and in [9] was “inactive” in each case. Besides, the result in [4], in [12] and in assay [10] was inactive.
